TDP1 cell noCPT – qHTS for Inhibitors of human tyrosyl-DNA phosphodiesterase 1 (TDP1): qHTS in cells in absence of CPT | DT40 Tdp1-/- hTDP1 cells, no CPT, ATP luminescence, 48 h | Potency, µM (top dose mostly 46.2 µM), without a hit: at the top dose activity change, negative = growth inhibition, usual class: inhibitors | actives 15% (n = 420,000); further: potency means the concentration at half of the fitted maximal effect; nearly all actives have a fitted effect of over 55% in size
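DT40 Tdp1-/-;hTDP1 cells, no CPT (DMSO vehicle only), 400 cells/well; compounds pin-transferred; ≥48 hr, 37 °C; CellTiter-Glo 30 min RT dark, luminescence read.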
HT1080NT lethal – kills 2HG-producing HT-1080-NT fibrosarcoma cells; HT-1080-NT fibrosarcoma viability, CellTiter-Glo ATP luminescence, 48 h; Potency, µM (top dose mostly 46.1 µM), without a hit: at the highest dose activity, negative = less viability, most hits filed as cytotoxic; actives 1.6% (n = 360,000);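 further: NT is the 2HG producing partner of a matched IDH1 knockdown line; potency means the concentration at half of the fitted maximal effect; 0% = DMSO-treated cells and -100% = media-only wells without cells; nearly all actives have a fitted effect of over 55% in size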
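750 cells/well, RPMI + 5% FBS; 2 h settle, compound pin-transfer, 48 h at 37 degrees C. CellTiter-Glo 10 min RT, luminescence. Normalized to DMSO and media-only wells.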
DT40 TDP1 CPT – DT40-hTDP1 cell growth loss with CPT. chicken DT40 Tdp1-/-;hTDP1 cells + 20 nM CPT, ATP luminescence, 48 h. Potency, µM (series often up to 46.2 µM), for inactives: top-dose activity change, negative = growth inhibition, usual class: inhibitors. actives 12% (n = 420,000); further: potency means the concentration at half of the fitted maximal effect; nearly all actives have a fitted effect of over 55% in size
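Chicken DT40 Tdp1-/- cells stably complemented with human TDP1 were seeded at 400 cells/well in medium containing 20 nM camptothecin, exposed to pin-transferred compounds, and grown at 37 °C for at least 48 hr. Viability was read as ATP luminescence.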
IL1B secr inh – inflammasome signaling inhibition, IL-1 beta readout; THP-1 LPS/ATP IL-1B secretion, AlphaLISA, 16 h; stronger effect = lower value; activity change, % at 57.5 µM; actives 4.7% (n = 360,000); in the data active means activity change below about -50%; inconclusive means mostly about -30% to -49%
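Secreted IL-1B measured by AlphaLISA bead assay after 16 h compound exposure of THP-1 cells; compounds (final up to 57.5 uM) added 1 h before LPS (250 ng/mL) and ATP (1.25 mM) stimulation; lower signal means less secretion.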
HT1080 IDH1KD tx – HT-1080 IDH1 knockdown cell toxicity (counter line); HT-1080 IDH1 knockdown viability, ATP luminescence, 48 h; Potency, µM (series often up to 46.1 µM), inactives show at the top dose activity, negative = toxicity, actives largely listed as cytotoxic; actives 2% (n = 360,000); AID 686971;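 further: potency means the concentration at half of the fitted maximal effect; 0% = DMSO wells and -100% = cell-free medium wells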
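Cytotoxicity counter-line: IDH1KD HT-1080, 48 h, CellTiter-Glo. Curves classed by r2, magnitude and activity.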
* marks the source's active call; other numbers are inactive results; ? = inconclusive; · = not tested or not shown; ! = not confirmed by another sample; [ ] = dose if it differs, or a comment. Shown are actives, neighbours in structure and some others; about 19% of the full set was active somewhere. Unless noted, the call rests on the fitted dose curve; in most records, active means well fitted curve in the direction sought with a large enough effect; inconclusive means small, poorly fitted or top-dose-only effect, or another doubt; inactive means no such curve, though single readings can be large; an effect the other way counts as inactive or inconclusive. Unless noted, on the % scale 0 is the no-effect control and ±100 the full control effect.

SMILES	TDP1 cell noCPT	HT1080NT lethal	DT40 TDP1 CPT	IL1B secr inh	HT1080 IDH1KD tx
C#CC[N+](C)(C)CCCCCCCCCCCC	0.65µM*	10µM*	1.3µM*	-88*	12µM*
CNC(=S)N1N=C(c2ccc(C)cc2)CC1c1cc(OC)ccc1OC (stereo unspecified)	9.2µM*	?	?	0	21µM*
O=C(Nc1cccc(Cl)c1N1CCCC1)c1cccc(-c2cc3ccccc3oc2=O)c1	?	3%	18µM*	34	1%
Cc1cccc(CNC(=O)c2ccc3c(c2)c(C)c(C)n3Cc2ccccc2)c1	?	·	21µM*	·	·
CC(C)c1c(C(=O)NCC2(N3CCCCC3)CCCC2)cnn1-c1nccc(-c2ccco2)n1	-2%	·	11%[9.04 µM]	·	·
O=C(C[C@@H]1C/C=C\C[C@H](NC(=O)OCC2c3ccccc3-c3ccccc32)C(=O)OC[C@@H]2CCCN2C1=O)N[C@@H](CO)Cc1ccccc1	18µM*	0%	18µM*	15	2%
Cc1ccc(C(=O)Nc2cccc(S(=O)(=O)N3CCOCC3)c2)cc1[N+](=O)[O-]	?	-5%	12µM*	-4	-1%
Cc1ccc([C@H]2C[C@H](n3cc(C4CC4)nn3)[C@@H](O)CN2CC2CCCCC2)cc1	18µM*	?	?	-13	?
CCOC(=O)c1[nH]c2ccc(OCC)cc2c1NC(=O)CN1CCN(c2ccccc2)CC1	?	6%	21µM*	-19	-2%
Nc1nc2c(s1)CCc1c-2cnn1-c1ccccc1	13µM*	-8%	15µM*	0	-12%
Cc1ccc(S(=O)(=O)C(C#N)c2nc3ccccc3nc2N2CC(C)OC(C)C2)cc1C (stereo unspecified)	15µM*	-13%	?	18	-20%
Nc1nnn(CC(=O)N/N=C/C=C/c2ccccc2)n1	-23%	21%	14%	-13	1%
Cc1[nH]nc2c1C1(C(=O)N(Cc3ccc(Cl)cc3)c3ccccc31)C(C#N)=C(N)O2 (stereo unspecified)	26µM*	?	23µM*	-16	?
Cn1c(CN2CCCCC2)nc2cc(NS(=O)(=O)c3ccc(Cl)cc3)ccc21	-22%	-29%	?	-16	-14%
CC(CN(C)C)CN1c2ccccc2Sc2ccc(C(F)(F)F)cc21 (stereo unspecified)	17µM*	·	?	·	·
Cc1nn(C)c(C)c1S(=O)(=O)N(CC(=O)NCCCOC(C)C)c1ccc(C(C)C)cc1	?	6%	-17%	-6	1%
CCOC(=O)CC1C(=O)NCCN1C(=O)c1ccc(Cl)cc1Cl (stereo unspecified)	0%	-7%	20%	29	0%
Cc1ccccc1NC(=O)N1CCN(c2ncccn2)CC1	21%	12%	-9%	0	5%
O=C(OCc1ccccc1Cl)c1ccc(-c2nnn(Cc3ccccc3)n2)cc1	?	·	-2%	·	·
COc1ccc(C(C)NC(=O)Cc2cccs2)cc1 (stereo unspecified)	-18%	7%	10%	3	1%
O=C(NCc1noc2ccccc12)Nc1ccc(F)cc1F	-69%	·	16µM*	·	·
CN(C)c1ccc(C(CNC(=O)c2cccc(C(F)(F)F)c2)N2CCCC2)cc1 (stereo unspecified)	16µM*	·	15µM*	·	·
COC(=O)C1CCCCN1Cc1ccc2c(c1)CN(C(=O)c1csc(-c3cccs3)n1)CCO2 (stereo unspecified)	?	·	-4%[9.04 µM]	·	·
CC(C)COC(=O)N1CCCCC1c1cc(C(=O)Nc2ccc3c(c2)OCO3)no1 (stereo unspecified)	-51%	-26%	-58%	-19	-17%
CCOC(=O)c1c(C)[nH]c(C)c1S(=O)(=O)NCC(=O)Nc1cccc(C#N)c1	?	·	-12%	·	·
SMILES	TDP1 cell noCPT	HT1080NT lethal	DT40 TDP1 CPT	IL1B secr inh	HT1080 IDH1KD tx
Cc1oc(-c2ccccc2Cl)nc1CS(=O)(=O)CC(=O)NC(C)c1ccccc1 (stereo unspecified)	23µM*	4%	?	17	0%
Cc1cc(C)cc(S(=O)(=O)c2cn(C)c3cc(N4CCCC4)c(F)cc3c2=O)c1	5%	·	-3%	·	·
Cc1cc(OC(=O)c2cccc(Br)c2)c([N+](=O)[O-])c(=O)[nH]1	-10%	2%	-2%	29	5%
Cc1cc(C)n(CC(O)COc2ccccc2Br)n1 (stereo unspecified)	-22%	6%	-8%	-12	6%
CNC(=O)C1CCC(Cn2c(=O)c3sccc3n(CC(=O)Nc3ccc(C)c(C)c3)c2=O)CC1 (stereo unspecified)	9.2µM*	·	9.2µM*	·	·
CC(=O)NC(Cc1cc(C)ccc1C)C(=O)N1CCN(C(=O)c2ccc([N+](=O)[O-])cc2)CC1 (stereo unspecified)	-14%	11%	38%	17	-1%
CCN(CC)C(=O)c1sc2c(c1C)c(=O)n(CCc1ccccc1)c(=O)n2Cc1ccc(C)cc1	?	·	21µM*	·	·
CC(C)CCCC(C)NC(=O)c1cc(S(=O)(=O)N2CCCCC2)ccc1N1CCOCC1 (stereo unspecified)	13µM*	-8%[9.24 µM]	23µM*	-26	-11%
CS(=O)(=O)c1ccc(CNC(=O)C2(C(F)(F)F)C/C(=C/CCO)CCCO2)cc1 (stereo unspecified)	21%	-2%	-2%	-3	0%
COc1cc([N+](=O)[O-])ccc1NC(=S)Nc1cc(C(=O)OC(C)C)cc(C(=O)OC(C)C)c1	?	-21%	29µM*	-3	?
CCCC(=O)N1CCN(c2ccc(NC(=O)C(C)(C)C)cc2Cl)CC1	?	-2%	21µM*	0	-22%
COCCn1c(C)cc(C(=O)CSc2ccc3ccccc3n2)c1C	?	-16%	?	-4	-14%
O=c1[nH]c(Cc2ccccn2)nc2scc(-c3ccccc3Cl)c12	?	?	8%	45	-12%
COC(=O)c1sccc1S(=O)(=O)N(CC(=O)Nc1cccc(C)c1C)c1ccc(C)c(C)c1	23µM*	·	21µM*	·	·
O=C(CCl)Nc1cccc(S(=O)(=O)N2CCCCCC2)c1	5.2µM*	?	4.1µM*	-102*	18µM*
CCOC(=O)C1=C(C)NC(=O)NC1c1ccc2c(c1)OCO2 (stereo unspecified)	-3%	2%	-1%	-11	0%
Nc1nc2ncc(=O)[nH]c2c(=O)[nH]1	15µM*	·	-1%	·	·
COC(=O)c1ccc(COC(=O)CNC(=O)C2CCCCC2)cc1	-14%	14%	-4%	-3	-5%
COc1ccc(C2CC(c3cccc([N+](=O)[O-])c3)=NN2/C(C)=C/C(C)=O)cc1 (stereo unspecified)	?	-5%	16µM*	1	-4%
CSCCC(NC(N)=O)C(=O)N(C)CC(=O)Nc1cc(C)ccc1C (stereo unspecified)	3%	-2%	-4%	6	-7%
Cc1ccc(C)c(N2CCN(CCCc3ccccc3)CC2)c1	?	-2%	21µM*	25	0%
Oc1c(Br)cc(C=Nc2ccc3nc(-c4ccccc4)[nH]c3c2)c(O)c1Br	15µM*	-20%	16µM*	32	?
CCCCn1c2ccccc2c2nnc(SCCN3CCCCC3)nc21	16µM*	-3%	?	-10	1%
